Results filed as inconclusive are left out. Activity calls are given as the source filed them. The call rests on the fitted dose curve; in most records, active means well fitted inhibition curve with a large enough effect; inconclusive means small, poorly fitted or top-dose-only effect; inactive means flat fitted curve, though single readings scatter.
What follows are compounds tested on HACAT (assay: qHTS assay to identify novel small-molecules to repurpose for Merkel cell carcinoma treatment (AID 1296009; further: nearly all actives have a fitted effect of over 60% in size)). Details: MCC and control cell lines, CellTiter-Glo viability, 72 h; at 44.8 µM (top of the series) unless noted.
Summary of the method: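 Cell viability measured by CellTiter-Glo following 72 hr compound treatment at 37 degree celsius, with NPC and MIPE libraries tested in 8- and 11-point concentration series.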

Compound | outcome
O=S(=O)(c1ccc(Cl)cc1)N1CCN(c2ccnc3cc(Cl)ccc23)CC1 | inactive
CC(C)(O)C(=O)N1CCN(c2ccc(C(F)(F)F)c(C3=C(c4c[nH]c5ccccc45)C(=O)NC3=O)c2)CC1 | inactive
C=C1CC[C@@H]2[C@](C)(CO)[C@H](O)CC[C@@]2(C)[C@@H]1/C=C/C1=CCOC1=O | inactive
COc1cc2ncc(-c3ccccc3)nc2cc1OC | inactive
COC1C(O)C(OC2CCC3(C)C(CCC45CCC6C7(COC(=O)C7)OC4(O)C6(C)CCC35)C2)OC(C)C1OC1OC(CO)C(OC2OC(CO)C(O)C(O)C2O)C(O)C1O (stereo not given) | inactive [at 9.27 µM]
O=C(Nc1cc(C(F)(F)F)cc(C(F)(F)F)c1)c1cnc(Cl)nc1C(F)(F)F | inactive
COc1cc(CCc2ccc(OCC=C(C)C)cc2)cc(OC)c1OC | inactive
COC(=O)c1ccc2c(c1)nc(NC(=O)c1ccccc1)n2CCCc1ccccc1 | inactive
Nc1nc2c(c(N3CC[C@@H](N)C3)n1)CCCc1ccccc1-2 | inactive
CC(=O)OC1CC(O)(C(C)C)C2C(OC(=O)c3ccc(O)cc3)C=C(C)C(=O)CC12C (stereo not given) | inactive [at 17.4 µM]
C/C=C/C=C/c1cc2c(C=O)c(O)c(CC=C(C)C)cc2o1 | inactive
O=C(Nc1ccccc1)N1CCN(c2nc(-c3ccccc3)ns2)CC1 | inactive
C#CCOc1ccc2c(c1)c(-c1ccc(C(C)C)cc1)nc(=O)n2C(C)C | inactive
C/C=C\NC(=O)C1NC(=O)C(CC(N)=O)NC(=O)C(NC(=O)C(=O)C(C)CC)Cc2ccc(O)c(c2)-c2cccc3c2NC(=O)C3(O)C1O (stereo not given) | inactive [at 17.4 µM]
Cc1cc(C)nc(SCC(=O)Nc2ncc(Cc3cccc4ccccc34)s2)n1 | inactive
